Experimental data reported in PubChem BioAssay (NCI).
The panel holds about 83,000 compounds, 20% with a hit somewhere; the sample as a whole holds those more often.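 Negative percent growth values reflect cell death: -40 means 40% of the cells present at the start died, and -100 means all died.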 Calls of active or inactive are those of the source. How the source made its calls: active means growth percent below 10; inactive means the rest.

Tests used:
Assay in all cases: NCI-60 one-dose screen, 48 h (100 = growth as untreated, 0 = no growth, -100 = all killed)
Conditions in all cases: 10 µM unless noted
DU-145 prostate = system: DU-145 prostate
K-562 leukemia = system: K-562 leukemia
MALME-3M melanoma = system: MALME-3M melanoma
MDA-MB-231 breast = system: MDA-MB-231 breast
RXF 393 renal = system: RXF 393 renal
SF-268 CNS = system: SF-268 CNS
SF-295 CNS = system: SF-295 CNS
SF-539 CNS = system: SF-539 CNS
UACC-257 melanoma = system: UACC-257 melanoma
M14 melanoma = system: M14 melanoma

Measured: growth

O=C(NC[C@H](O)CN1CCc2ccccc2C1)c1cc(NC2COC2)ncn1
inactive: DU-145 prostate 103% | K-562 leukemia 108% | MALME-3M melanoma 93.3% | MDA-MB-231 breast 94.6% | RXF 393 renal 114% | SF-268 CNS 86% | SF-295 CNS 97.7% | SF-539 CNS 97.4% | UACC-257 melanoma 116% | M14 melanoma 92.4%

Cc1c(Cl)cccc1NC(=O)c1sc2nc3c(cc2c1N)CN(Cc1ccccc1)CC3
inactive: DU-145 prostate 30.5% | K-562 leukemia 10% | MALME-3M melanoma 49.5% | MDA-MB-231 breast 86.3% | RXF 393 renal 68.8% | SF-268 CNS 42.3% | SF-295 CNS 21.8% | SF-539 CNS 39.3% | UACC-257 melanoma 63.6% | M14 melanoma 26.8%

NCCN1CCNCC1
inactive: DU-145 prostate 104% | K-562 leukemia 106% | MALME-3M melanoma 109% | MDA-MB-231 breast 105% | RXF 393 renal 135% | SF-268 CNS 102% | SF-295 CNS 109% | SF-539 CNS 95.6% | UACC-257 melanoma 25.9% | M14 melanoma 101%

CCN(CC)CC#CCOC(=O)[C@]1(C)CCC[C@]2(C)[C@H]3C[C@H]4C(C(C)C)=C[C@]3(CC[C@H]21)[C@@H]1C(=O)CCC(=O)[C@@H]14
inactive: DU-145 prostate 71% | K-562 leukemia 18.6% | MALME-3M melanoma 45.3% | MDA-MB-231 breast 69% | RXF 393 renal 15.3% | SF-268 CNS 68.9% | SF-295 CNS 59.6% | SF-539 CNS 66.8% | UACC-257 melanoma 56.9% | M14 melanoma 51.4%

CNS(=O)(=O)c1cccc(-c2ccc3c4c(n(C)c(=O)c3c2)-c2ccccc2C4=O)c1
inactive: DU-145 prostate 20.7% | K-562 leukemia 41.3% | MALME-3M melanoma 55% | MDA-MB-231 breast 87.1% | RXF 393 renal 96.5% | SF-268 CNS 58.6% | SF-295 CNS 24.1% | SF-539 CNS 53.8% | UACC-257 melanoma 96.3% | M14 melanoma 60.1%

C[C@]12CC[C@@H]3c4ccc(O)cc4CC[C@H]3[C@@H]1C[C@H](O)C2
inactive: DU-145 prostate 93.9% | K-562 leukemia 19.7% | MALME-3M melanoma 80.5% | MDA-MB-231 breast 64.6% | RXF 393 renal 100% | SF-268 CNS 78.4% | SF-295 CNS 87.3% | SF-539 CNS 73.5% | UACC-257 melanoma 78.5% | M14 melanoma 52.7%

Cc1cc2ccccc2c[n+]1CC(=O)c1ccc(-c2ccccc2)cc1
inactive: DU-145 prostate 65.8% | K-562 leukemia 11% | MALME-3M melanoma 71.4% | MDA-MB-231 breast 51.1% | RXF 393 renal 62.5% | SF-268 CNS 73.4% | SF-295 CNS 42.4% | SF-539 CNS 75.5% | UACC-257 melanoma 50.3% | M14 melanoma 47.3%

CCN1CCC[C@H]1c1cc(O)c2c(c1OC)C[C@H]1C[C@H]3[C@H](N)C(=O)C(C(N)=O)=C(O)[C@@]3(O)C(=O)C1=C2O
active: DU-145 prostate 1.87% | K-562 leukemia 3.76% | MALME-3M melanoma -16.5% | MDA-MB-231 breast -6.79% | RXF 393 renal -40.4% | SF-268 CNS 2.64% | SF-295 CNS 0.93% | SF-539 CNS -21% | UACC-257 melanoma -14.1% | M14 melanoma -38.8%

CCN(CC)c1ccc2c(c1)Oc1nc(N)c(C#N)c(N)c1C2Sc1ccc(OC)cc1 (stereo not given)
active: DU-145 prostate -0.338% | MALME-3M melanoma 1.4% | MDA-MB-231 breast -0.581% | RXF 393 renal -0.0562% | SF-539 CNS -34.6% | M14 melanoma -16.2%
inactive: K-562 leukemia 13.5% | SF-268 CNS 16.5% | SF-295 CNS 29.1% | UACC-257 melanoma 92.1%

COc1ccc(Cl)c([N+](=O)[O-])c1
inactive: DU-145 prostate 108% | K-562 leukemia 99.8% | MALME-3M melanoma 106% | MDA-MB-231 breast 102% | RXF 393 renal 108% | SF-268 CNS 104% | SF-295 CNS 98% | SF-539 CNS 91.9% | UACC-257 melanoma 111% | M14 melanoma 96.3%

CCc1ccc(OCc2ccccc2C(=O)Nc2ccc3nc(C)cc(N)c3c2)cc1
active: DU-145 prostate -96.3% | K-562 leukemia -68% | MALME-3M melanoma -86.4% | MDA-MB-231 breast -82.4% | RXF 393 renal -84.5% | SF-268 CNS -82.5% | SF-295 CNS -92% | SF-539 CNS -97.5% | UACC-257 melanoma -79.7% | M14 melanoma -93.6%

COc1cc(NCC(=O)Nc2cc(Nc3cccc(C(F)(F)F)c3)ncn2)c(Cl)c(OC)c1Cl
inactive: DU-145 prostate 97.4% | K-562 leukemia 85.6% | MALME-3M melanoma 115% | MDA-MB-231 breast 78.2% | RXF 393 renal 114% | SF-268 CNS 98.9% | SF-295 CNS 75% | SF-539 CNS 101% | UACC-257 melanoma 88.2% | M14 melanoma 93.1%

S=c1ssnc1-c1cc2ccccc2o1
inactive: DU-145 prostate 97.5% | K-562 leukemia 55.7% | MALME-3M melanoma 79.8% | MDA-MB-231 breast 91.2% | RXF 393 renal 85.6% | SF-268 CNS 78.8% | SF-295 CNS 75.1% | SF-539 CNS 102% | UACC-257 melanoma 94.5% | M14 melanoma 52.4%

COC1=CC=CC2(OC)C3(O)CCCc4cccc(c43)N3C(=O)COC132 (stereo not given)
inactive: DU-145 prostate 106% | K-562 leukemia 92.5% | MALME-3M melanoma 92.9% | MDA-MB-231 breast 98.5% | RXF 393 renal 104% | SF-268 CNS 98.4% | SF-295 CNS 106% | SF-539 CNS 98% | UACC-257 melanoma 101% | M14 melanoma 99.1%

Cc1nn(-c2ccc(-c3ccc(OC(F)(F)F)cc3)cc2)c2nc(-c3ccccc3)nc(N)c12
inactive: DU-145 prostate 104% | K-562 leukemia 93.1% | MALME-3M melanoma 118% | MDA-MB-231 breast 85.1% | RXF 393 renal 104% | SF-268 CNS 97.2% | SF-295 CNS 110% | SF-539 CNS 100% | UACC-257 melanoma 101% | M14 melanoma 102%

Cc1ccn2c3c(c(C(=O)O)c2c1)C(=O)c1ccccc1C3=O
inactive: K-562 leukemia 85.4% | MDA-MB-231 breast 77.2% | RXF 393 renal 56.9% | SF-268 CNS 80.3% | SF-295 CNS 26.9% | SF-539 CNS 65.8% | UACC-257 melanoma 56.4%
active: DU-145 prostate -55.7% | MALME-3M melanoma -62.7% | M14 melanoma -43.5%

Cc1cccc(C)c1NCc1nnc(-c2ccc(O)cc2)o1
inactive: DU-145 prostate 110% | K-562 leukemia 126% | MALME-3M melanoma 101% | MDA-MB-231 breast 103% | RXF 393 renal 108% | SF-268 CNS 101% | SF-295 CNS 96.5% | SF-539 CNS 97.8% | UACC-257 melanoma 111% | M14 melanoma 98.5%

COc1ccccc1N1CCN(CCCOc2ccc(C(=O)/C=C3/C(=O)Nc4ccccc43)cc2)CC1
inactive: DU-145 prostate 81.8% | K-562 leukemia 17.6% | MALME-3M melanoma 66.5% | MDA-MB-231 breast 57% | RXF 393 renal 72.4% | SF-268 CNS 86.9% | SF-295 CNS 71.1% | SF-539 CNS 81.5% | UACC-257 melanoma 90.2% | M14 melanoma 66%

C#CC[C@@H]1C[C@]2(C)[C@H]3CC[C@@H]4[C@H]5[C@H](C(=C)C)CC[C@]5(C(=O)O)CC[C@@]4(C)[C@]3(C)CC[C@H]2C(C)(C)[C@H]1O
inactive: DU-145 prostate 57.4% | K-562 leukemia 35.1% | MALME-3M melanoma 53% | MDA-MB-231 breast 20.8% | SF-268 CNS 66.5% | SF-295 CNS 12.8% | SF-539 CNS 53.8% | UACC-257 melanoma 70.9% | M14 melanoma 60.3%
active: RXF 393 renal 6.63%

c1ccc(Sc2ncccn2)nc1
inactive: DU-145 prostate 109% | K-562 leukemia 90% | MALME-3M melanoma 111% | MDA-MB-231 breast 109% | RXF 393 renal 110% | SF-268 CNS 104% | SF-295 CNS 109% | SF-539 CNS 96% | UACC-257 melanoma 99.2% | M14 melanoma 99.2%

CC(=O)Oc1c2c(nc3c1c1ccccc1n3Cc1ccccc1)-c1ccccc1C2
inactive: DU-145 prostate 99.1% | K-562 leukemia 78.4% | MALME-3M melanoma 102% | MDA-MB-231 breast 80.4% | RXF 393 renal 116% | SF-268 CNS 93.2% | SF-295 CNS 96% | SF-539 CNS 94.5% | UACC-257 melanoma 93.2% | M14 melanoma 88.3%

CC(=O)Nc1ccc2c(c1)Cc1cc(F)ccc1-2
inactive: DU-145 prostate 96.4% | K-562 leukemia 91.4% | MALME-3M melanoma 104% | MDA-MB-231 breast 101% | RXF 393 renal 117% | SF-268 CNS 80.7% | SF-295 CNS 101% | SF-539 CNS 97% | UACC-257 melanoma 99.7% | M14 melanoma 110%

COc1cc(NCC(=O)Nc2cc(Nc3ccc(C)cc3)ncn2)c(Cl)c(OC)c1Cl
inactive: DU-145 prostate 102% | K-562 leukemia 80.6% | MALME-3M melanoma 111% | MDA-MB-231 breast 64.2% | RXF 393 renal 118% | SF-268 CNS 88.6% | SF-295 CNS 82.8% | SF-539 CNS 95.5% | UACC-257 melanoma 89% | M14 melanoma 88.4%

CCOC(=O)NC(Cc1ccccc1)c1ccccc1 (stereo not given)
inactive: DU-145 prostate 110% | K-562 leukemia 91% | MALME-3M melanoma 110% | MDA-MB-231 breast 97.8% | RXF 393 renal 112% | SF-268 CNS 111% | SF-295 CNS 106% | SF-539 CNS 98.6% | UACC-257 melanoma 108% | M14 melanoma 95.8%

Cc1cc(Nc2nc(SCc3ccc(C(=O)Nc4ccc(F)cc4N)cc3)nn3cccc23)n[nH]1
active: K-562 leukemia 7.36% | SF-539 CNS 8.82%
inactive: DU-145 prostate 20.1% | MALME-3M melanoma 53.7% | MDA-MB-231 breast 22.8% | RXF 393 renal 23.5% | SF-268 CNS 28.2% | SF-295 CNS 18% | UACC-257 melanoma 67.6% | M14 melanoma 38.9%

CC1=C/C(=N\N=C2/C=C(C)CC(C)(C)C2)CC(C)(C)C1
inactive: DU-145 prostate 105% | K-562 leukemia 86.9% | MALME-3M melanoma 96.4% | MDA-MB-231 breast 106% | RXF 393 renal 114% | SF-268 CNS 93.4% | SF-295 CNS 102% | SF-539 CNS 105% | UACC-257 melanoma 90.2% | M14 melanoma 103%

CCOC(=O)NCCc1nc2c([nH]1)c(=O)n(C)c(=O)n2C
inactive: DU-145 prostate 107% | K-562 leukemia 119% | MALME-3M melanoma 99.2% | MDA-MB-231 breast 105% | RXF 393 renal 113% | SF-268 CNS 98.5% | SF-295 CNS 103% | SF-539 CNS 105% | UACC-257 melanoma 113% | M14 melanoma 88.8%
